Results as given in PubChem BioAssay.

target: Epidermal growth factor receptor (Homo sapiens) (UniProt P00533); experiment: EGFR binders on small-molecule microarrays, primary screen, biochemical, small-molecule microarray, 635 nm fluorescence (AID 1104); conditions: EGFR binding, higher = more signal;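 note: score merges 667 nm emission intensity with spot signal to noise over triplicate slides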
Sequence (P00533 whole entry, looked up): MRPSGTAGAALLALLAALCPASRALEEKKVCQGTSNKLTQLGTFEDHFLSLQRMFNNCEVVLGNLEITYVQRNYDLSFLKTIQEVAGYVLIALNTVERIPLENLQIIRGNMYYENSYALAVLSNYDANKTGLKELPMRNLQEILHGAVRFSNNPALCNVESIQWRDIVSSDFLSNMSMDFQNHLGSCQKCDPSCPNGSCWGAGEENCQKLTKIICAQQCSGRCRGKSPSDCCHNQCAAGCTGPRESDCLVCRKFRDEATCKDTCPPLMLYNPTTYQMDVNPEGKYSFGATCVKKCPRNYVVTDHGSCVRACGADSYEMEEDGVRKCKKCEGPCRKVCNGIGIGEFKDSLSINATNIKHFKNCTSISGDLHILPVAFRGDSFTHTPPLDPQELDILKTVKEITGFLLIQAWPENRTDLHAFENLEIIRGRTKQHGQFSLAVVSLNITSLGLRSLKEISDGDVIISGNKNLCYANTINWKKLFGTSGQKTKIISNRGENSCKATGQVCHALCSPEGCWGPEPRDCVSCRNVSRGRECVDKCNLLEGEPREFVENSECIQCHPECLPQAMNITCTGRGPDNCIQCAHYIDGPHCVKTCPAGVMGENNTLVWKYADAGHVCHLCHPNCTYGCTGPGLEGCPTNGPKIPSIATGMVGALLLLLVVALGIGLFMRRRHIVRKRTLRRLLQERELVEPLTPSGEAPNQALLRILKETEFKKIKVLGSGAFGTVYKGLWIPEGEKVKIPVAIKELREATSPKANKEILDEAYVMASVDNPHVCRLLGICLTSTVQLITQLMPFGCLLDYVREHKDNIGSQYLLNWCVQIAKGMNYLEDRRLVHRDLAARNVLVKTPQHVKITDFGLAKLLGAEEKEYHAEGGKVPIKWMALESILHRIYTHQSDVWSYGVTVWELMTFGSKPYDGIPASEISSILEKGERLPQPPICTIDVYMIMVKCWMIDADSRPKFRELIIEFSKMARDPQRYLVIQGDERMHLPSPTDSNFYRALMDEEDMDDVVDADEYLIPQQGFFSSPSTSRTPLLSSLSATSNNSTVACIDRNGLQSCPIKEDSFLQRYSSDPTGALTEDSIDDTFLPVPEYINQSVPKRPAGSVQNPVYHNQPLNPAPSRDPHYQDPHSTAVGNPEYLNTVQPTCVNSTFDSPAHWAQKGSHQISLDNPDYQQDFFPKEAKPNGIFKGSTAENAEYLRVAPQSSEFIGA

Structure (SMILES)	composite z-score
N#Cc1ccc(NN2C(C(O)c3cc(C(F)(F)F)cc(C(F)(F)F)c3)C=CC3C(=O)N(c4ccccc4)C(=O)C32)cc1 (configuration not stated)	0.292
[N-]=[N+]=NCc1ccccc1[C@@H]1OC(c2ccc(OCCCO)cc2)=N[C@]1(Cc1ccccc1)C(=O)N1CCOCC1	0.0588
CC(CCN1CCCCc2nc(C)c(C)cc21)=NOC(C)CN1CCCCc2nc(C)c(C)cc21 (configuration not stated)	1.58
O=C(NN=C1C[C@@H](O)[C@@H](O)[C@@H]2[C@@H]3C(=O)N(c4cccc(Oc5ccccc5)c4)C(=O)[C@@H]3CC[C@H]12)OCc1ccccc1	0.116
CCOC(=O)CCN1C(=O)[C@H]2[C@H]3[C@H](O)[C@H](O)CC(=O)[C@H]3CC[C@H]2C1=O	0.4
O=C1O[C@@H](c2ccccc2)[C@@H](c2ccccc2)N2[C@@H](c3ccc(OCCO)cc3)[C@]3(C(=O)Nc4ccc(C#CCCO)cc43)[C@@H](C(=O)N3CCCCCCC3)[C@H]12	0.744
c1ccc(C2NCCc3c2[nH]c2ccccc32)cc1 (configuration not stated)	0.112
